Test results as given in PubChem BioAssay (NCI).
About 83,000 compounds went through this panel and 20% of them were active in at least one assay; those are over-represented in the sample as a whole.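 A percent growth of 40 corresponds to 60% growth inhibition; 0 means no net growth; -100 means all cells died. Active threshold: below 10.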 Unmarked numbers belong to inactive results. Activity calls are given as the source filed them.

Columns and labels:
Assay in all cases: NCI-60 one-dose screen, 48 h (100 = growth as untreated, 0 = no growth, -100 = all killed)
Details in all cases: 10 µM unless noted
NCI-H23 lung = system: NCI-H23 lung
NCI-H226 lung = system: NCI-H226 lung
NCI-H322M lung = system: NCI-H322M lung
HOP-62 NSCLC = system: HOP-62 NSCLC
NCI-H460 lung = system: NCI-H460 lung
HOP-92 NSCLC = system: HOP-92 NSCLC
NCI-H522 lung = system: NCI-H522 lung
A549/ATCC NSCLC = system: A549/ATCC NSCLC
786-0 renal = system: 786-0 renal
COLO 205 colon = system: COLO 205 colon
DU-145 prostate = system: DU-145 prostate
K-562 leukemia = system: K-562 leukemia
MALME-3M melanoma = system: MALME-3M melanoma
MDA-MB-231 breast = system: MDA-MB-231 breast
RXF 393 renal = system: RXF 393 renal
SF-268 CNS = system: SF-268 CNS
SF-295 CNS = system: SF-295 CNS
SF-539 CNS = system: SF-539 CNS
UACC-257 melanoma = system: UACC-257 melanoma
M14 melanoma = system: M14 melanoma

Row | SMILES | growth (NCI-H23 lung) [%] | growth (NCI-H226 lung) [%] | growth (NCI-H322M lung) [%] | growth (HOP-62 NSCLC) [%] | growth (NCI-H460 lung) | growth (HOP-92 NSCLC) | growth (NCI-H522 lung) | growth (A549/ATCC NSCLC) | growth (786-0 renal) [%] | growth (COLO 205 colon) | growth (DU-145 prostate) [%] | growth (K-562 leukemia) | growth (MALME-3M melanoma) | growth (MDA-MB-231 breast) [%] | growth (RXF 393 renal) | growth (SF-268 CNS) [%] | growth (SF-295 CNS) [%] | growth (SF-539 CNS) | growth (UACC-257 melanoma) [%] | growth (M14 melanoma)
1 | COC(=O)[C@]12CCC(C)(C)C[C@H]1[C@H]1C(=O)C[C@@H]3[C@@]4(C)c5c([nH]c6ccccc6c5=O)C(C)(C)[C@@H]4CC[C@@]3(C)[C@]1(C)CC2 | 65.8 | 65.7 | 90.4 | 85.5 | 66.8% | 85.8% | 45.1% | 34.8% | 86.3 | 77.5% | 86.5 | 18.9% | 88.1% | 86.4 | 65.7% | 82 | 35.6 | 92.1% | 57.4 | 29%
2 | COc1ccc(C2CC(c3ccc4ccccc4c3)=NN2/C=C2\SC(=S)N(NC(=O)Cc3ccccc3Nc3c(Cl)cccc3Cl)C2=O)cc1 (stereo not given) | 40.5 | 45.9 | 42.8 | 23.7 | 9.42% (active) | 38.5% | -15.4% (active) | 23.6% | 13.8 | 55.6% | 12.2 | 10.6% | 52.9% | 41 | -8.96% (active) | 34.6 | 14.1 | -16.9% (active) | 56.2 | -25.1% (active)
3 | CNc1ccc(-c2cc(=O)oc3ccc(Cl)cc23)cc1 | 18.5 | 48.1 | 54.4 | 26.2 | 6.78% (active) | 37.3% | -25.3% (active) | 10.1% | 37.3 | -15.1% (active) | 18 | 11% | 110% | 16.2 | 43.1% | 27.6 | 18.1 | -2.97% (active) | 38 | 25.4%
4 | N#Cc1c(-c2ccc(Cl)cc2)nc(N/N=C/c2cccc(Br)c2)nc1N1CCOCC1 | 98.3 | 92.3 | 90.6 | 90.9 | 87% | 71.2% | 91.1% | 80.4% | 61.8 | 44% | 59.3 | 12.6% | 133% | 103 | 56.2% | 89.2 | 91.5 | 78.8% | 71.6 | 62.4%
5 | N#Cc1c(-c2ccc(Cl)cc2)nc(N=Nc2c(O)[nH]c3ccc(Cl)cc23)nc1N1CCOCC1 | 84.8 | 85.6 | 96.5 | 96.3 | 98.4% | 89.5% | 93.6% | 102% | 103 | 105% | 103 | 116% | 88.8% | 82.9 | 95.7% | 95.8 | 102 | 97.8% | 107 | 93.6%
6 | C=CC(=O)Nc1cccc(-c2nc(SC)nc(Nc3ccccc3OC)c2C#N)c1 | 55.5 | 34.3 | 80 | 37.9 | 5.19% (active) | 31% | 39.3% | -6.83% (active) | 11.6 | 60.9% | 10.8 | 8.6% (active) | -10.4% (active) | 33.2 | 39.7% | 53.5 | 80.3 | 68.6% | 57.5 | 50.4%
7 | O=S(=O)(Nc1ccc(OC(F)F)cc1)c1ccc(-c2cnc(C3CC3)o2)cc1 | 73.4 | 74.1 | 95.7 | 66.6 | 79.1% | 59.3% | 43% | 60.4% | 84 | 97.2% | 90.5 | 19.8% | 76.5% | 70.2 | 81.9% | 75.4 | 53.3 | 79.2% | 75 | 50.9%
8 | COc1cc2nc(N3CCCC3)nc(NCCc3ccccc3)c2cc1OC | 59.5 | 90.5 | 75.2 | 68.5 | 10.1% | 74.6% | 61.7% | 18.5% | 81.5 | -84.8% (active) | 37.6 | -19.3% (active) | 82.1% | 59.3 | 67.9% | 87.2 | 80 | 86.1% | 115 | 78.4%
9 | O=C(O)c1ccc(N=CC(=O)c2ccc(-c3ccccc3)cc2)cc1 | 93.6 | 83.9 | 105 | 103 | 104% | 84.2% | 87.2% | 92.1% | 104 | 111% | 112 | 116% | 97.7% | 101 | 118% | 109 | 104 | 104% | 93.1 | 94.1%
10 | CCOC(=O)c1c(C)oc2ncnc(N3CCN(C(=O)COc4ccc(SC)cc4)CC3)c12 | 93.9 | 83.3 | 99.3 | 86.4 | 98.7% | 78.9% | 74.9% | 90.2% | 95.8 | 98% | 99.6 | 82.4% | 105% | 88.6 | 99.7% | 92.7 | 88.2 | 93.5% | 95 | 97.9%
11 | CC1=C[C@H]2c3c(c(O)c(O)c4oc5cc(O)ccc5c(=O)c34)[C@H](c3cc(O)c(O)c4oc5cc(O)ccc5c(=O)c34)[C@H]2C(C)(C)C1 | 15.8 | 26.3 | 63.6 | 39.8 | 0.208% (active) | -9.21% (active) | 13.7% | 13.1% | 47.9 | 46.6% | 34.4 | 6.38% (active) | 60.8% | 50.9 | 54.5% | 36 | 21.5 | 20.4% | 62.7 | 38.3%
12 | O=C1c2cccc3cccc(c23)C(=O)N1CCCCN1CCN(CCCCOc2ccc(-c3nc4ccc(N5CCOCC5)cc4[nH]3)cc2)CC1 | 79.2 | 90.9 | 94.8 | 98.3 | 75% | -29.5% (active) | 70.4% | 39.6% | 80.6 | 93.9% | 77.2 | 57.1% | 86.5% | 91.6 | 24.1% | 68.6 | 74.7 | 106% | 96.6 | 98.4%
13 | CCC(=O)c1ccc(Cl)s1 | 104 | 103 | 134 | 109 | 99% | 102% | 93.7% | 98.7% | 105 | 101% | 111 | 109% | 115% | 106 | 115% | 94.8 | 113 | 114% | 104 | 103%
14 | c1ccc(Cn2cc(-c3nc4ccccc4s3)c3cccnc32)cc1 | 96.6 | 92.4 | 101 | 96.1 | 102% | 98.3% | 87.9% | 104% | 104 | 118% | 102 | 129% | 95% | 84 | 115% | 99 | 102 | 100% | 110 | 106%
15 | O=C(O)c1ccc(NC(=O)c2ccc(-c3cccc([N+](=O)[O-])c3)o2)cc1 | 91.8 | 89.3 | 95 | 103 | 102% | 98.6% | 94.5% | 101% | 105 | 107% | 105 | 107% | 86.4% | 96.1 | 113% | 98.5 | 98.8 | 99.4% | 105 | 107%
